697 NFkB inh: inhibitors of the PMA/ionomycin-induced NF-kB reporter in 697 B cells; 0.33% of 330,000 active; 697 B-cell NF-kB luciferase reporter, 16 h; inhibition, % at 4 µM; in the data active means inhibition above about 35%
NTR1 ag: agonists of human neurotensin receptor NTR1; P30989; 0.17% of 330,000 active; NTR1-U2OS beta-arrestin-GFP spot imaging, agonist mode; activation, % at 20 µM;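 active means activation at or above 40% of the spot to cytoplasm intensity ratio, with at least 20 cells analyzed; inconclusive means wells under 20 cells, flagged as cytotoxic or low count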;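 further: 0% = DMSO without peptide and 100% = 100 nM NTR1 peptide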
Target sequence (P30989 whole entry, looked up): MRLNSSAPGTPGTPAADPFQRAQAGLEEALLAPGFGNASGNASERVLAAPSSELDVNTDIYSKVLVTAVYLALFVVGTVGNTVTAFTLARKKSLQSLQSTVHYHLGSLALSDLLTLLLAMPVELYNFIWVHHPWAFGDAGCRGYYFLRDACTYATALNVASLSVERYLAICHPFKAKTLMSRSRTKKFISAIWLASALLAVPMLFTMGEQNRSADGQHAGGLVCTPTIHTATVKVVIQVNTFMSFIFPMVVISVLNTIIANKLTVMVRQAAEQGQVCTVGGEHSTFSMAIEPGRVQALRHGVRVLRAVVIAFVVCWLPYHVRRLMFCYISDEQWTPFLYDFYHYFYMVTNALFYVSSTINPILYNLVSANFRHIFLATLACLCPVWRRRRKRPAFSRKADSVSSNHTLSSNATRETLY
Jurkat NFkB inh: lowers PMA/ionomycin-induced NF-kB signal in Jurkat cells; PMA/ionomycin-induced NF-kB luciferase reporter, luminescence; inhibition, % at 4 µM; 0.53% of 330,000 active; AID 435003; in the data active means inhibition above about 50%
Beta cell apopt: beta cell apoptosis inhibition | AID 435005 | INS-1E cytokine-induced death, ATP luminescence, 48 h; percent of positive-control rescue, neutral wells zero | 0.8% of 300,000 active | protection from apoptosis, % (concentration not given with the values);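 active means Every replicate reaches about 75%, or at least half do and their mean reaches it too, limit read from the data; inconclusive means At least half of replicates reach the limit but their mean does not; inactive means Under half of replicates reach the limit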;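 further: 0% = cytokine-treated negative control wells and 100% = positive control rescue; higher means more ATP so stronger rescue from cytokine killing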
Mdm2 MdmX PPI: disrupts the human Mdm2-MdmX interaction | O15151+Q00987 | SaOS-2 split-luciferase Mdm2/MdmX complementation, luminescence | inhibition, % at 8 µM | 3% of 330,000 active | AID 485346;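 active means inhibition of at least 50% at 8 µM in the primary screen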
A1 inh: inhibitors of the anti-apoptotic protein A1, read as caspase activation; MEF A1-2A-BIM cells, Caspase-Glo 3/7 luminescence, 3 h; percent of clofoctol response, vehicle zero; caspase activation, % (no concentration beside the values); 0.066% of 330,000 active;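 active means over half of replicate activation scores above 10%, or exactly half above 10 with the replicate mean above 10; inconclusive means replicate mean below 10 yet half the replicates above 10; inactive means over half of replicates below 10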
* hit, by the source's call. Rows were chosen to be rich in hits. Some 3.8% of all compounds tested hit in one or more screens of this group.

How did O=[N+]([O-])c1ccccc1CN1CCN(Cc2c[nH]c3ccccc23)CC1 do in these assays?
697 NFkB inh: 5; NTR1 ag: 1; Jurkat NFkB inh: 19; Beta cell apopt: 116*; Mdm2 MdmX PPI: -8; A1 inh: 0

Results for O=C(C(Sc1ccccc1)c1ccccc1)N1CCN(c2ccccc2F)CC1 (stereo not given) ?
697 NFkB inh: 4; NTR1 ag: 2; Jurkat NFkB inh: 0; Beta cell apopt: 90*; Mdm2 MdmX PPI: -6; A1 inh: 1

How did c1ccc(-c2nc3nonc3nc2-c2ccccc2)cc1 do in these assays?
697 NFkB inh: 10; NTR1 ag: 1; Jurkat NFkB inh: 7; Beta cell apopt: 135*; Mdm2 MdmX PPI: 49; A1 inh: 2

Results for CCCCCCSc1ccc([C@H]2N[C@@](Cc3ccccc3)(C(=O)OC)[C@H]3C(=O)N(C)C(=O)[C@@H]23)cc1 ?
697 NFkB inh: 3; NTR1 ag: 8; Jurkat NFkB inh: 9; Beta cell apopt: 99*; Mdm2 MdmX PPI: 48; A1 inh: 0

Results for CN(CCOc1ccccc1)CC(=O)Nc1ccc(Br)cc1F ?
697 NFkB inh: -1; NTR1 ag: 1; Jurkat NFkB inh: 1; Beta cell apopt: 1; Mdm2 MdmX PPI: 7; A1 inh: 0

Results for Nc1ccn(CC(=O)NCCNc2ccc([N+](=O)[O-])cn2)c(=O)n1 ?
697 NFkB inh: -13; NTR1 ag: 0; Jurkat NFkB inh: -12; Beta cell apopt: 8; Mdm2 MdmX PPI: -5; A1 inh: 0

Results for CCOc1ccccc1C(=O)NCC(=O)N(C)Cc1ccccc1C ?
697 NFkB inh: 1; NTR1 ag: -1; Jurkat NFkB inh: 4; Beta cell apopt: 9; Mdm2 MdmX PPI: 0; A1 inh: 0

How did Cc1nc(C(F)(F)F)c(C(=O)N/N=C(\N)c2ccccn2)s1 do in these assays?
697 NFkB inh: 3; NTR1 ag: 1; Jurkat NFkB inh: 23; Beta cell apopt: 77*; Mdm2 MdmX PPI: 35; A1 inh: 0

What do the screens show for `COc1ccccc1CC(O)CC1c2c(cc3c(c2OC)OCO3)CCN1C` (stereo not given)?
697 NFkB inh: -5; NTR1 ag: 2; Jurkat NFkB inh: 2; Mdm2 MdmX PPI: 36

Results for O=C(CN1C(=O)NC2(CCCC2)C1=O)NNC(=O)c1ccc(F)cc1 ?
697 NFkB inh: 17; NTR1 ag: 2; Jurkat NFkB inh: 4; Beta cell apopt: -17; Mdm2 MdmX PPI: 9; A1 inh: 0

How did O=C(COc1ccccc1/C=C1\SC(=S)NC1=O)Nc1ccc(F)cc1 do in these assays?
697 NFkB inh: -4; NTR1 ag: 12; Jurkat NFkB inh: -8; Beta cell apopt: 22; Mdm2 MdmX PPI: 20; A1 inh: 0

Results for Cc1cc(C)c2oc(C(=O)Nc3ccc(S(=O)(=O)N4CCC(C)CC4)cc3)cc(=O)c2c1 ?
697 NFkB inh: 4; NTR1 ag: 1; Jurkat NFkB inh: 34; Beta cell apopt: 0; Mdm2 MdmX PPI: 29; A1 inh: -1

Results for O=C1C(C2=NC(c3ccccn3)C3C(=O)N(c4ccc(OC(F)(F)F)cc4)C(=O)C23)=C(O)c2ccccc21 (stereo not given) ?
697 NFkB inh: 18; NTR1 ag: 8; Jurkat NFkB inh: 11; Beta cell apopt: 81*; Mdm2 MdmX PPI: 14; A1 inh: 0

What do the screens show for `Cc1cccc(Nc2nc(NCc3ccco3)c3ccccc3n2)c1`?
Beta cell apopt: 91*; A1 inh: 0

What do the screens show for `Cc1cc(OCC(=O)N(C)Cc2ccccc2)ccc1Cl`?
697 NFkB inh: -35; NTR1 ag: -1; Jurkat NFkB inh: -35; Beta cell apopt: 110*; Mdm2 MdmX PPI: -1; A1 inh: 1

How did Cc1ccc(-c2nc(COC(=O)C3=NN(c4ccccc4)C(=O)CC3)cs2)cc1 do in these assays?
697 NFkB inh: -4; NTR1 ag: 5; Jurkat NFkB inh: -17; Beta cell apopt: -7; Mdm2 MdmX PPI: -17; A1 inh: -2

How did CCCCN1CC[C@@H]2C=CC[C@H](C(=O)OC)[C@@H]2C1=O do in these assays?
697 NFkB inh: 12; NTR1 ag: 1; Mdm2 MdmX PPI: 27

What do the screens show for `COc1ccc(/C=C/c2nc3ccccc3n2C)cc1`?
697 NFkB inh: -91; NTR1 ag: 2; Jurkat NFkB inh: -31; Beta cell apopt: 106*; Mdm2 MdmX PPI: 46; A1 inh: -10

High-throughput results deposited in PubChem by several laboratories.
